Assay results taken from PubChem BioAssay.
Calls of active or inactive are those of the source.

Tests used:
[1] = A549 cell viability effects, profiling panel, calcein-AM fluorescence, 48 h, basal (AID 1162); settings: higher = more signal
[2] = adipocyte viability effects, profiling panel, cell-based, 3T3-L1 adipocytes, calcein-AM fluorescence, 48 h, basal (AID 1163); settings: 3T3-L1 adipocytes viability, higher = more signal
[3] = HepG2 cell viability effects, profiling panel, calcein-AM fluorescence, 48 h, basal (AID 1164); settings: higher = more signal
[4] = MM1S cell viability effects, profiling panel, calcein-AM fluorescence, 48 h, basal (AID 1165); settings: higher = more signal;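 further: viability of MM1S multiple myeloma cells under basal unstimulated conditions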
[5] = basal RPMI8226 viability, no added stimulus, profiling panel, cell-based, calcein-AM fluorescence, 48 h, PK04 Diversity Set (AID 1166); settings: RPMI8226 myeloma viability, higher = more signal;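 further: cells grown under basal conditions without added stimulus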
[6] = basal HepG2 mitochondrial membrane potential changes, profiling panel, cell-based, JC-1 fluorescence, 24 h, 100 nL compound (AID 1167); settings: higher = more signal
[7] = basal 3T3-L1 adipocyte mitochondrial potential changes, profiling panel, cell-based, JC-1 fluorescence, 3T3-L1 adipocytes, 24 h, 100 nL compound (AID 1168); settings: JC-1 mitochondrial fluorescence, higher = more signal, called active from +8 up or from −8 down
[8] = basal RPMI8226 mitochondrial membrane potential changes, profiling panel, cell-based, JC-1 fluorescence, 24 h, 100 nL compound (AID 1169); settings: RPMI8226 myeloma, JC-1 mitochondrial potential fluorescence, higher = more signal
[9] = basal MM1S mitochondrial membrane potential changes, profiling panel, cell-based, JC-1 fluorescence, 24 h, 100 nL compound (AID 1170); settings: higher = more signal
[10] = A549 lung cancer cell viability effects, profiling panel, resazurin fluorescence, 24 h, PK04 Diversity Set (AID 1171); settings: higher = more signal, called active from +8 up or from −8 down
Further: test concentration not given here.

| Structure (SMILES) | z-score [1] | z-score [2] | z-score [3] | z-score [4] | z-score [5] | z-score [6] | z-score [7] | z-score [8] | z-score [9] | z-score [10] |
| --- | --- | --- | --- | --- | --- | --- | --- | --- | --- | --- |
| O=C1C[C@@](C(=O)NC2CC2)(c2ccc([N+](=O)[O-])cc2)[C@@H](c2ccc(CO)cc2I)N1C1CCCCC1 | 0.147 | -0.536 | 0.522 | -1.77 | -1.17 | 0.575 | -0.604 (inactive) | -0.36 | -0.993 | 0.0067 (inactive) |
| O=C1c2ccccc2[C@](Cc2ccccc2I)(C(=O)NCC(F)(F)F)[C@H](c2ccc(CO)cc2)N1Cc1ccccc1Cl | 0.0986 | 0.46 | 0.0068 | -1.06 | -1.55 | 0.798 | 0.149 (inactive) | -0.68 | -1.34 | 1.57 (inactive) |
| CN1C=C(C(=O)OCCS(C)(=O)=O)C(C(=O)OCCS(C)(=O)=O)=CC(c2ccc(CO)cc2)=CC1C1CC1 (stereo not given) | 1.39 | -0.0622 | 1.28 | -0.807 | -0.75 | 2.14 | -0.9 (inactive) | 0.167 | -0.919 | -0.267 (inactive) |
| N#Cc1ccc(NN2C(C(O)C(c3ccccc3)c3ccccc3)C=CC3C(=O)N(c4ccccc4)C(=O)C32)cc1 (stereo not given) | 0.825 | -1.53 | 0.361 | 0.0017 | 0.103 | 0.913 | -0.435 (inactive) | -0.812 | -0.379 | -0.386 (inactive) |
| CCOC(=O)C1=CC[C@@H](c2ccccc2)N(S(=O)(=O)c2ccc(C)cc2)[C@H]1c1ccccc1C | -1.42 | 0.068 | -0.0628 | -0.247 | -0.734 | 2.59 | -0.134 (inactive) | -0.275 | -0.271 | 2.32 (inactive) |
| COc1ccc(C(O)C2C=CC3C(=O)N(Cc4ccccc4)C(=O)C3N2n2cnnc2)cc1OCc1ccccc1 (stereo not given) | 0.187 | 0.534 | -0.345 | 0.195 | -1.79 | -0.323 | -1.06 (inactive) | 0.593 | -0.882 | 0.18 (inactive) |
| C=CCNC(=O)[C@H]1[C@@H]2C(=O)O[C@@H](c3ccccc3)[C@@H](c3ccccc3)N2[C@@H](c2ccccc2OCCO)[C@]12C(=O)Nc1ccc(C#CCC(C(=O)OC)C(=O)OC)cc12 | 0.246 | -0.72 | -0.845 | -3.34 | -4.63 | -0.64 | 2.62 (inactive) | -1.32 | -2.23 | 0.545 (inactive) |
| OCCCC1=CC(c2cccs2)N(Cc2cc3c(cc2Br)OCO3)CC1 (stereo not given) | -0.433 | 1.03 | 0.145 | -1.44 | -1.52 | -0.578 | -0.359 (inactive) | -0.707 | -0.145 | -0.178 (inactive) |
| COCCOC(=O)N1C(=O)[C@@]2(c3cc(C#CCNC(N)=O)ccc31)[C@H](C(=O)N1CCN(c3ncccn3)CC1)[C@H]1C(=O)O[C@H](c3ccccc3)[C@H](c3ccccc3)N1[C@@H]2c1ccc(OCCO)cc1 | 0.572 | 0.148 | 0.548 | 0.63 | 0.287 | -2.07 | 1.6 (inactive) | -0.863 | -1.51 | -0.465 (inactive) |
| C=CCNC(=O)[C@@H]1[C@H]2C(=O)O[C@H](c3ccccc3)[C@H](c3ccccc3)N2[C@H](c2ccccc2OCCO)[C@@]12C(=O)N(C(=O)OCCOC)c1ccccc12 | -0.798 | 0.955 | -1.69 | -2.24 | -3.37 | -0.186 | 0.149 (inactive) | -0.813 | -0.287 | -2.03 (inactive) |
| C=CC[C@]1(C(=O)NCCCOC)N=C(c2ccc(OCCCO)cc2)O[C@H]1c1ccccc1CN=[N+]=[N-] | 0.566 | 0.243 | 0.716 | -1.86 | -0.134 | 1.76 | -0.299 (inactive) | -1.25 | -0.142 | -0.0227 (inactive) |
| COCCOC(=O)N1C(=O)[C@@]2(c3cc(C#CCNC(N)=O)ccc31)[C@H](C(=O)Nc1nc3ccccc3s1)[C@H]1C(=O)O[C@H](c3ccccc3)[C@H](c3ccccc3)N1[C@@H]2c1ccc(OCCO)cc1 | -0.649 | 1.2 | -1.22 | -2.58 | -0.0496 | -3.26 | 1 (inactive) | -0.692 | -1.53 | 0.385 (inactive) |
| CC(C)C(O)C1C=CC2C(=O)N(c3ccccc3)C(=O)C2N1Nc1ccc([N+](=O)[O-])cc1 (stereo not given) | -0.821 | -1.18 | 0.497 | 0.637 | -0.023 | -1.41 | -1.37 (inactive) | 0.766 | -1.07 | -0.397 (inactive) |
| O=C(CS)NCCCCCCNC(=O)[C@@H]1C[C@@H]2C(=O)N[C@@H](Cc3ccccc3)C(=O)N2[C@@H]1c1cccc(OCCO)c1 | -0.55 | 0.363 | 0.371 | -0.204 | 0.537 | -1.28 | 0.476 (inactive) | 0.198 | -0.143 | -0.436 (inactive) |
| C=CCN1C(=O)[C@@]2(Cc3ccccc31)N=C(c1ccc(OCCCO)cc1)O[C@H]2c1ccccc1 | -0.914 | -0.107 | -1.38 | -3.23 | -2.16 | -0.927 | 0.133 (inactive) | -0.942 | -1.29 | -1.99 (inactive) |
